Structures are written as SMILES. Records with an inconclusive call do not appear. A call without a number means that no potency is given here. The source made the active and inactive calls. Calls come from the whole dose curve; as a rule, active = well fitted inhibition curve with a large enough effect; inconclusive = small, poorly fitted or top-dose-only effect; inactive = flat fitted curve, though single readings scatter.

The test system of the test is CRL-7250. Put plainly: qHTS assay to identify novel small-molecules to repurpose for Merkel cell carcinoma treatment (AID 1296009). Note: nearly all actives have a fitted effect of over 60% in size. The conditions noted are these: MCC and control cell lines, CellTiter-Glo viability, 72 h; series mostly up to 92 µM. The procedure, abridged:
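Dose-response viability screen; 72 hr exposure at 37 degree celsius; CellTiter-Glo added, 10 min room temperature, luminescence read; RLUs scaled between no-cell and DMSO wells.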
Consider `COC(=O)c1cc(CN2CCN(C(=N)N)CC2)cc(C(=O)N2CCN(C(=O)c3ccc(C(=N)N)cc3)CC2)c1`, for which the Potency result was “inactive”.
Under `Nc1nc2c(cnn2CCCc2ccc(O)cc2)c2nc(-c3ccco3)nn12` stands “inactive”; under `C=C1C(O)CCC2(C)CC3(OC)OC(=O)C(C)=C3CC12` (stereo not drawn), “inactive”.
Under `CCC(C)/C=C(C)/C=C/C1=CC2=C(Cl)C(=O)C(C)(OC(C)=O)C(=O)C2=CN1C1CCCCN(C(CCC(N)=O)C(=O)O)C1=O` (stereo not drawn) stands “inactive”.
Under `CC(C)(Oc1ccc(-c2nc3cc(Cl)ccc3s2)cc1)C(=O)O` stands “inactive”; under `Fc1ccc(-c2nc(C3CCNCC3)sc2-c2ccnc(NC3CC3)n2)cc1`, “inactive”; under `COC(=O)C[C@H]1C(C)(C)[C@H](OC(=O)C(C)C)[C@@]2(O)C(=O)[C@]1(C)C1CC[C@]3(C)C(CC(=O)O[C@H]3c3ccoc3)[C@]13O[C@@H]32` (stereo partly drawn), “inactive”.
Take `CC1=C2CC(C)(C)CC2C(O)C2=C(C1)C(=O)OC2O` (stereo not drawn): the Potency result is “inactive”.
Under `COC(=O)C(CC1(O)c2ccccc2N2C(=O)C(C)(C)N(O)C21)n1cnc2ccccc2c1=O` (stereo not drawn) stands “inactive”; under `C=C1CCC2C(C)(C)CC(=O)CC2(C)C1CCC(C)CCOC(C)=O` (stereo not drawn), “inactive”.
As to `c1nc(NC2CCCCCC2)c2cc(CNC[C@H]3CCCO3)sc2n1`, the Potency entry was “inactive”.
Regarding `CC(=O)OC1CC(=O)C2(C)C3CC4=C(OC(C)CC4=O)OC3(C)CCC2C1(C)C` (stereo not drawn), the Potency result is “inactive”.
Under `C=C1C(=O)OC[C@H]2C(C(=O)O)=CC3CC(C)(C)C[C@@]132` (stereo partly drawn) stands “inactive”; under `C/C=C(\C)C(=O)OCC1OC(OC2OC(CO)C(O)C(O)C2O)C(O)C(O)C1O` (stereo not drawn), “inactive”; under `OC[C@H]1O[C@@H](Oc2ccccc2)[C@H](O)[C@@H](O)[C@@H]1O`, “inactive”.
For `COC(=O)C1=COC(OC2OC(CO)C(O)C(O)C2O)C2C(COC(=O)/C=C/c3ccc(O)cc3)C(O)C(O)C12` (stereo not drawn) the value was “inactive”; for `COc1cc([C@@H]2Oc3c(OC)cc(CCCO)cc3[C@@H]2CO[C@@H]2O[C@H](CO)[C@@H](O)[C@H](O)[C@H]2O)ccc1O`, “inactive”; for `CC(C)(O)c1ccc2c(c1)ncn2-c1cccc(-c2ccccc2C#N)c1`, “inactive”.
For `CC1=C2C[C@@]3(C)[C@@H](CCC[C@@H]3C)C[C@@]2(O)OC1=O` the value was “inactive”; for `C=C1CC[C@H]2[C@@H](/C=C(\C)C(=O)[C@@]3(OC(C)=O)C[C@H](C)[C@H](OC(C)=O)[C@@H]3[C@H]1OC(C)=O)C2(C)C`, “inactive”; for `O=c1ccn(C2OC(CO)C(O)C2O)c(=O)[nH]1` (stereo not drawn), “inactive”.
On to `CC1=CC(=O)CC(C)(CO[C@@H]2O[C@H](CO)[C@@H](O)[C@H](O)[C@H]2O)C1(O)/C=C/C(C)=C/C(=O)O` (stereo partly drawn), for which the Potency entry was “inactive”.
As for `C=CC(C)(O)CC/C=C(\C)C(=O)O[C@@H]1[C@@H](O)[C@H](OC(C)(C=C)CC/C=C(\C)C(=O)O)O[C@H](CO)[C@H]1OC(=O)/C(C)=C/CCC(C)(O)C=C` (stereo partly drawn), the Potency entry is “inactive”.
For `COc1c2c(c(C)c3c1C(=O)OC3)OC1(C)CC(O)C(C(C)(C)O)C(C)(CCC(=O)O)C1C2` (stereo not drawn) the value was “inactive”; for `CC1(C)O[C@H]2CC(=O)OC[C@@]23C1=C(O)C(=O)[C@]1(C)C3CC[C@@]2(C)[C@H](c3ccoc3)OC(=O)[C@H]3O[C@]321` (stereo partly drawn), “inactive”.
Under `COc1cc2c(cc1OC)CC(=O)N(CCCNC[C@H]1Cc3cc(OC)c(OC)cc31)CC2` stands “inactive”.
For `CC(=O)/C=C/C1(O)C(C)CC(O[C@@H]2O[C@H](CO)[C@@H](O)[C@H](O)[C@H]2O)CC1(C)C` (stereo partly drawn) the value was “inactive”; for `Cc1cc(Nc2nc(NC(C)c3ncc(F)cn3)ncc2Cl)n[nH]1` (stereo not drawn), “inactive”; for `CCCCc1ccc(NS(=O)(=O)c2ccc(F)cc2)cc1`, “inactive”.
`COc1cc(CC2COC(c3ccc(OC4OC(CO)C(O)C(O)C4O)c(OC)c3)C2CO)ccc1O` (stereo not drawn): the Potency entry was “inactive”.
For `COc1ccc(C2COc3cc(O)ccc3C2)c(O)c1OC` (stereo not drawn) the value was “inactive”; for `C[C@H]1O[C@@H](O[C@H]2CC[C@@]3(C)C(CC[C@]4(C)C3CC=C3C5CC(C)(C)CC[C@]5(C(=O)O)CC[C@]34C(=O)O)C2(C)C)[C@H](O)[C@@H](O)[C@@H]1O` (stereo partly drawn), “inactive”; for `O=C(c1ccc(C#Cc2cccc(F)c2)cn1)N1CC2CC2C1` (stereo not drawn), “inactive”.
Under `CC1(O)CCC2C(C(=O)O)=COC(OC3OC(CO)C(O)C(O)C3OC(=O)/C=C/c3ccc(O)cc3)C21` (stereo not drawn) stands “inactive”.
Turning to `O=C(CN1C(=O)C2(CCCC2)NCC1c1cc(F)cc(F)c1)Nc1ccc2c(c1)CC1(C2)C(=O)Nc2ncccc21` (stereo not drawn), the Potency entry was “inactive”.
Under `CC(C)(O)C1=CCC23COC(C2)C(O)(C(=O)O)CCC13` (stereo not drawn) stands “inactive”; under `COc1ccc(NC(=O)C2C[C@H](C)CC[C@H]2C(C)C)cc1` (stereo partly drawn), “inactive”; under `CC(=O)c1ccc(O[C@@H]2O[C@H](CO[C@@H]3OC[C@@H](O)[C@H](O)[C@H]3O)[C@@H](O)[C@H](O)[C@H]2O)cc1`, “inactive”.

Values taken from PubChem BioAssay (NCATS).
